In PubChem BioAssay AID1159580 (chemical genetic matrix, 2015):
Values joined by “and” are separate entries in the source; they are usually repeats but may differ in a detail not shown here. Equal values may be shown once. Screen size: about 5,500 compounds; about 2,000 (36%) were called active. Roughly 18% stayed inconclusive and do not appear here. Cut-off read from the data, not from the text of the source: active = normalized growth mostly below about 0.91 (no sharp cut-off); inconclusive = no clear call, values can overlap the other calls; inactive = mostly above about 0.92. The list shows a part of the results.

Assay: chemical genetic growth profiling, strain panel (AID 1159580);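 note: tested at 20 µM; growth read once vehicle control cultures reached saturation at 30 °C; 1 = growth at the plate median or of vehicle wells; lower values mean less growth of the strain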
Conditions: S. cerevisiae deletion strains, growth OD

Measured: normalized growth

CC1(C)CC[C@]2(C)CC[C@]3(C)C(=CCC4[C@@]5(C)CC[C@H](O)C(C)(C)C5CC[C@]43C)C2C1 (stereo partly specified)
inactive: locus YAL021C, strain ccr4, active compounds read low 0.992 | locus YAL026C, strain drs2, active compounds read low 1 | locus YAL030W, strain snc1, active compounds read low 0.988 | locus YBL061C, strain skt5, active compounds read low 0.986 | locus YBR009C, strain hhf1, active compounds read low 1.02 | locus YBR021W, strain FUR4, active compounds read low 1.07 | locus YBR023C, strain chs3, active compounds read low 0.975 | locus YBR171W, strain sec66, active compounds read low 0.993 | locus YBR229C, strain ROT2, active compounds read low 1.01 | locus YBR231C, strain swc5, active compounds read low 1 | locus YBR279W, strain paf1, active compounds read low 0.991 | locus YCL011C, strain gbp2, active compounds read low 0.985 | locus YCL016C, strain dcc1, active compounds read low 0.99 | locus YCL029C, strain bik1, active compounds read low 0.999 | locus YCL061C, strain MRC1, active compounds read low 1 | locus YCL069W, strain vba3, active compounds read low 0.995 | locus YCR088W, strain abp1, active compounds read low 0.999 | locus YDL005C, strain med2, active compounds read low 1.01 | locus YDL035C, strain GPR1, active compounds read low 1.02 | locus YDL040C, strain nat1, active compounds read low 1 | locus YDL074C, strain BRE1, active compounds read low 1.02 | locus YDL101C, strain DUN1, active compounds read low 0.997 | locus YDL185W, strain tfp1, active compounds read low 0.954 | locus YDL192W, strain arf1, active compounds read low 0.99 | locus YDR001C, strain nth1, active compounds read low 0.994 | locus YDR069C, strain doa4, active compounds read low 0.978 | locus YDR101C, strain arx1, active compounds read low 1 | locus YDR137W, strain rgp1, active compounds read low 1.01 | locus YDR150W, strain NUM1, active compounds read low 1 | locus YDR159W, strain sac3, active compounds read low 1.02 | locus YDR162C, strain NBP2, active compounds read low 1.04 | locus YDR195W, strain ref2 0.965 | locus YDR297W, strain sur2, active compounds read low 0.972 | locus YDR318W, strain mcm21, active compounds read low 0.985 | locus YDR334W, strain swr1, active compounds read low 0.996 | locus YDR335W, strain msn5, active compounds read low 1 | locus YDR388W, active compounds read low 0.988 | locus YDR392W, strain spt3, active compounds read low 1.01 | locus YDR502C, strain sam2, active compounds read low 0.986 | locus YEL003W, strain gim4, active compounds read low 0.993 | locus YEL037C, strain rad23, active compounds read low 0.998 | locus YEL061C, strain CIN8 (second series), active compounds read low 0.987 | locus YER015W, strain faa2, active compounds read low 0.988 | locus YER016W, strain bim1, active compounds read low 0.995 | locus YER110C, active compounds read low 0.987 | locus YER111C, strain swi4, active compounds read low 0.994 | locus YER155C, strain BEM2 (second series), active compounds read low 0.982 | locus YER155C, strain BEM2, active compounds read low 1 | locus YER167W, strain BCK2, active compounds read low 0.992 | locus YFR010W, strain ubp6, active compounds read low 1.01 | locus YGL078C, strain dbp3, active compounds read low 0.955 | locus YGL086W, strain mad1, active compounds read low 0.987 | locus YGL167C, strain pmr1, active compounds read low 0.994 | locus YGL173C, strain kem1, active compounds read low 0.998 | locus YGL227W, strain vid30, active compounds read low 0.986 | locus YGL240W, strain doc1, active compounds read low 0.983 | locus YGL248W, strain PDE1, active compounds read low 1.01 | locus YGL253W, strain hxk2, active compounds read low 0.993 | locus YGR078C, strain PAC10, active compounds read low 1 | locus YGR135W, strain pre9, active compounds read low 0.963 | locus YGR229C, strain SMI1, active compounds read low 0.989 | locus YGR252W, strain gcn5, active compounds read low 1.04 | locus YHR013C, strain ard1, active compounds read low 0.986 | locus YHR027C, strain rpn1, active compounds read low 0.977 | locus YHR030C, strain SLT2, active compounds read low 1.07 | locus YHR079C, strain IRE1 (second series), active compounds read low 0.989 | locus YHR079C, strain IRE1, active compounds read low 1.03 | locus YHR094C, strain hxt1, active compounds read low 0.997 | locus YHR129C, strain ARP1, active compounds read low 1.01 | locus YHR142W, strain chs7, active compounds read low 1.04 | locus YHR200W, strain rpn10, active compounds read low 0.996 | locus YIL066C, strain RNR3, active compounds read low 1.02 | locus YIL073C, strain SPO22, active compounds read low 0.964 | locus YIL125W, strain kgd1, active compounds read low 0.947 | locus YIR030C, strain dcg1, active compounds read low 0.985 | locus YJL092W, strain hpr5, active compounds read low 1.01 | locus YJL095W, strain BCK1 (second series), active compounds read low 0.991 | locus YJL095W, strain BCK1, active compounds read low 0.995 and 1.03 | locus YJL115W, strain asf1, active compounds read low 0.985 | locus YJL129C, strain trk1, active compounds read low 1.02 | locus YJL134W, strain LCB3, active compounds read low 0.998 | locus YJL154C, strain vps35, active compounds read low 0.99 | locus YJL164C, strain tpk1, active compounds read low 0.999 | locus YJL166W, strain qcr8, active compounds read low 0.997 | locus YJL168C, strain set2, active compounds read low 0.989 | locus YJL187C, strain SWE1 (second series), active compounds read low 0.997
